Assay results as given in PubChem BioAssay.
Activity calls are given as the source filed them.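 Rule for the calls, unless noted: active = fluorescence slope higher than the sample average by over 3 SD (cut at about -0.22 in these data, passing the limit was not always enough); inactive = the rest.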

Tests used:
[1] = inhibitors of TNFa-induced NFkB p65 translocation, primary screen, imaging, HUVEC, MLSMR starter and 10KST1 sets (AID 438;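 active = inhibition above 20% together with a positive visual image hit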;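 note: compound added about 3h40 before a 20 min TNFalpha stimulation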;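 for inhibition: signal is the nuclear over cytoplasmic p65 intensity ratio per well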); conditions: HUVEC TNFa-induced p65 nuclear translocation; cell count: measured here: nuclei count (cytotoxicity indicator), at 2.08 µM; inhibition: at 2 µM, stronger effect = higher value, 0% TNFa-plus-vehicle, 100% no-TNFa wells
[2] = inhibitors of mutant huntingtin aggregation, primary screen, imaging, exon1htt(103Q)mCFP cells, high-content imaging (AID 483;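 active = visual image review flags a hit and inhibition of aggregation exceeds 20%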;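 note: compound exposure lasted 3 days before fixation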;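 for nuclei count: percent of the per-plate median nuclei count of sample wells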); conditions: exon1htt(103Q)mCFP cell line, aggregate imaging, at 2 µM; inhibition of aggregation: stronger effect = higher value; nuclei count: measured here: cell count, toxicity
[3] = inhibitors of E-selectin induction by TNFa, primary screen, imaging, HUVEC, immunofluorescence, MLSMR starter and 10KST1 sets (AID 487;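 active = visually confirmed hit in the image check and inhibition above 20%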;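 for inhibition: signal is fraction of cell area covered by stained E-selectin grains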;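 for nuclei count: 100% = median nuclei count of all wells on the same plate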); conditions: HUVEC TNFalpha-induced E-selectin immunofluorescence imaging, at 2 µM; inhibition: stronger effect = higher value; nuclei count: measured here: cell number, toxicity
[4] = target: Voltage-gated potassium channel subunit beta-2 (Rattus norvegicus) (UniProt P62483); assay: KvBeta enzyme negative modulators, primary screen, biochemical, NADPH fluorescence (AID 622); conditions: recombinant KvBeta, 4-cyanobenzaldehyde reduction, at 10 µM, stronger effect = higher value;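 note: slope of raw intensity against log time taken from 70 to 1610 s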
Chain of Voltage-gated potassium channel subunit beta-2 (Rattus norvegicus) (P62483 whole entry, looked up): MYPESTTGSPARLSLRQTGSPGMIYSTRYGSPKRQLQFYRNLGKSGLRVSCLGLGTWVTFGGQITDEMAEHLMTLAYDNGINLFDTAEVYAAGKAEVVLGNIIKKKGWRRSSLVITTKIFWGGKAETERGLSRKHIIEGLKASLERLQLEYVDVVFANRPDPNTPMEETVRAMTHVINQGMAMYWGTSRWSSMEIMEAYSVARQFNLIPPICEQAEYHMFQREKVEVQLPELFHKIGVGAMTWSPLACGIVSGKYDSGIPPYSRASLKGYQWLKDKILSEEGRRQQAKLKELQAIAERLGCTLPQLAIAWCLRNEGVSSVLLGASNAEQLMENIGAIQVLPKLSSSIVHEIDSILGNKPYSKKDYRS

[5] = target: Voltage-gated potassium channel subunit beta-2 (Rattus norvegicus) (UniProt P62483); assay: KvBeta positive modulators, primary screen, biochemical, NADPH fluorescence (AID 623;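 active = NADPH fluorescence slope more negative than the mean of all samples by about 3 SD, 99.7% confidence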;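 note: fluorescence intensity change per second fitted from 20 to 320 s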); conditions: Recombinant KvBeta, NADPH fluorescence decrease slope, 10 min; at 10 µM; stronger effect = lower value
[6] = target: Alpha-2C adrenergic receptor (Homo sapiens) (UniProt P18825); assay: modulators of alpha2C/GIRK thallium flux, primary screen, cell-based, HEK293 alpha2C/GIRK1/2 (AID 624;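 active = fluorescence slope after compound addition differing from the mean of all screened samples at 99.7% confidence, in either direction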;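 note: slope of fluorescence ratio to pre-addition baseline per second over 15 to 24 s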); conditions: thallium flux BTC fluorescence, at 10 µM, actives lie on both sides
Chain of Alpha-2C adrenergic receptor (Homo sapiens) (P18825 whole entry, looked up): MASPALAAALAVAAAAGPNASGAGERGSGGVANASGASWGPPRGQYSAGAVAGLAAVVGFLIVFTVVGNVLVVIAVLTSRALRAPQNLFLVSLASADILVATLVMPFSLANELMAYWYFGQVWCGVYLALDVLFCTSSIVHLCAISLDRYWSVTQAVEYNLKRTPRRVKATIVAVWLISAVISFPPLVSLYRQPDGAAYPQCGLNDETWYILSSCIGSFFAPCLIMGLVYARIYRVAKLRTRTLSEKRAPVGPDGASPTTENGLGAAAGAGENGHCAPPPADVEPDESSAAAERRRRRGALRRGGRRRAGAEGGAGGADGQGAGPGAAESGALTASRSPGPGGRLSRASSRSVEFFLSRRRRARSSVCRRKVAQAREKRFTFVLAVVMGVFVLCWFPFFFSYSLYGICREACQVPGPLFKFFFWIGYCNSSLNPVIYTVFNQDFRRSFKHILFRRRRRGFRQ

[7] = inhibitors of Sendai virus-induced IRF3 signaling, primary screen, TLR/RLR signaling modifier project, cell-based, Sendai virus stimulus, luciferase, 10K MLSCN set (AID 602276;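 active = inhibition at or above 50% at 10 µM; inactive = inhibition below 50%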;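 note: firefly luciferase from ISG56 promoter only with Renilla not read in this screen; 0% = Sendai virus plus DMSO and 100% = medium plus DMSO without virus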); conditions: HEK293 RL24 IRF3 luciferase reporter, at 10 µM, stronger effect = higher value
[8] = inhibitors of poly I:C-induced TLR3 signaling, primary screen, cell-based, poly I:C stimulus, luciferase, 10K MLSCN set (AID 602277;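 active = inhibition of the reporter signal at or above 50%; inactive = inhibition below 50%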); conditions: HEK293-TLR3 RL24 IRF3 luciferase reporter, at 10 µM, stronger effect = higher value

Row | Structure (SMILES) | cell count [1] | inhibition [1] | inhibition of aggregation [2] | nuclei count [2] [%] | inhibition [3] | nuclei count [3] [%] | fluorescence slope [4] | NADPH fluorescence slope [5] | slope [6] | inhibition [7] | inhibition [8]
1 | N#CCCNCC1(c2ccccc2)CCCC1 | 567 | -9.1% (inactive) | -10.6% (inactive) | 108 | 1.8% (inactive) | 104 | -0.576 (inactive) | -4.5e-05 (inactive) | 0.00572 (inactive) | 2.93% (inactive) | 9.79% (inactive)
2 | CC(C)c1nnc(SCC(=O)NCc2ccco2)n1C | 248 | 2.2% (inactive) | -12.1% (inactive) | 77 | 21.4% (inactive) | 86.7 | -0.485 (inactive) | 1.5e-05 (inactive) | 0.00695 (inactive) | 3.77% (inactive) | 97.8% (active)
3 | CCC(C)(C)n1nnnc1C(c1ccncc1)N1CCN(c2cccc(OC)c2)CC1 (centres undefined) | 410 | 1% (inactive) | -2.6% (inactive) | 95.6 | -31.9% (inactive) | 98.8 | -0.629 (inactive) | -2e-05 (inactive) | 0.00376 (inactive) | 23.4% (inactive) | 28.6% (inactive)
4 | COc1ccc(-c2nc(C)sc2CC(=O)O)cc1 | 533 | -15.7% (inactive) | 21% (inactive) | 93.9 | -1.1% (inactive) | 101 | -0.463 (inactive) | -8.6e-06 (inactive) | 0.00658 (inactive) | 11.4% (inactive) | 28.3% (inactive)
5 | O=C(CSc1ncnc2c1oc1ccccc12)Nc1ccccc1C(F)(F)F | 657 | -2.9% (inactive) | -15.8% (inactive) | 69.1 | -13.2% (inactive) | 106 | -0.556 (inactive) | -5.9e-06 (inactive) | 0.00657 (inactive) | -3.61% (inactive) | 1.95% (inactive)
6 | COc1ccc(CCNC(=O)C2CC(=O)N(c3ccccc3)C2)cc1OC (centres undefined) | 336 | -2.5% (inactive) | -5.4% (inactive) | 102 | 22.4% (inactive) | 109 | -0.452 (inactive) | 8.4e-07 (inactive) | 0.00653 (inactive) | 16.9% (inactive) | 25.7% (inactive)
7 | COc1cccc(-c2csc3nnc(SCC(=O)c4ccc(NC(C)=O)cc4)n23)c1 | 452 | 0% (inactive) | 21.2% (inactive) | 106 | -116% (inactive) | 176 | -0.47 (inactive) | 0.000104 (inactive) | 0.00779 (inactive) | 8.19% (inactive) | 17.5% (inactive)
8 | O=c1c2ccccc2nc(SCc2cccc(F)c2)n1Cc1ccco1 | 361 | -3.4% (inactive) | 4.4% (inactive) | 87.4 | -37.1% (inactive) | 91.3 | -0.37 (inactive) | 2.5e-05 (inactive) | 0.0116 (inactive) | 9.34% (inactive) | 4.77% (inactive)
9 | CCCCCn1c(CN2CCN(C)CC2)nc2c1c(=O)n(C)c(=O)n2C | 521 | -1.4% (inactive) | -17.1% (inactive) | 95.8 | 0.3% (inactive) | 93.2 | -0.571 (inactive) | -3e-06 (inactive) | 0.00637 (inactive) | 1.18% (inactive) | 43.6% (inactive)
10 | Cc1ccc2nc(NC(=O)C3CCCN(S(=O)(=O)c4cnc[nH]4)C3)sc2c1 (centres undefined) | 567 | 6.9% (inactive) | -11.1% (inactive) | 106 | -42.7% (inactive) | 113 | -0.553 (inactive) | -6.7e-06 (inactive) | 0.00608 (inactive) | -43.1% (inactive) | -79.3% (inactive)
11 | CCC1Oc2ccc(C)cc2N(CC(=O)NCCCN2CCCCC2CC)C1=O (centres undefined) | 651 | -3.9% (inactive) | 26.7% (inactive) | 109 | -34.9% (inactive) | 101 | -0.41 (inactive) | 2.7e-05 (inactive) | 0.0055 (inactive) | 16.8% (inactive) | 38.8% (inactive)
12 | COc1ccc(-c2noc(-c3ccccc3C(=O)NCc3ccco3)n2)cc1 | 331 | 9.3% (inactive) | -16.3% (inactive) | 77.4 | -64.4% (inactive) | 99.2 | -0.592 (inactive) | -4.7e-05 (inactive) | 0.00789 (inactive) | -8.85% (inactive) | -39.1% (inactive)
13 | O=C(CCNS(=O)(=O)c1ccc(Cl)cc1)NCc1ccccn1 | 609 | -21.1% (inactive) | 5.7% (inactive) | 78.6 | 0.3% (inactive) | 101 | -0.318 (inactive) | 8.2e-06 (inactive) | 0.00312 (inactive) | 17.1% (inactive) | 21.6% (inactive)
14 | COC(=O)CSc1nc2nc(C)cc(C)n2n1 | 722 | -4.5% (inactive) | 0.1% (inactive) | 98.6 | -33.5% (inactive) | 108 | -0.552 (inactive) | -1.8e-05 (inactive) | 0.00719 (inactive) | 11.7% (inactive) | 28.1% (inactive)
